The campaign covered roughly 5,500 compounds. About 2,000 (36%) were called active. Another 18% or so got no clear call; they are omitted. No stated cut-off is given here; in the data, active means normalized growth mostly below about 0.91 (no sharp cut-off); inconclusive means no clear call, values can overlap the other calls; inactive means mostly above about 0.92. Some of the results follow.
Experiment: chemical genetic growth profiling, strain panel (AID 1159580);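 further: tested at 20 µM; growth read once vehicle control cultures reached saturation at 30 °C; 1 = growth at the plate median or of vehicle wells; lower values mean less growth of the strain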
Settings: S. cerevisiae deletion strains, growth OD

Measured: normalized growth

OC(COc1ccc(F)cc1)(c1ccc(Cl)cc1)c1ccc(Cl)cc1
inactive: locus YAR019C, strain CDC15, hits give low values 0.991 | locus YBL105C, strain PKC1, hits give low values 0.985 | locus YBR135W, strain CKS1, hits give low values 0.984 | locus YBR136W, strain MEC1, hits give low values 1 | locus YBR160W, strain CDC28, hits give low values 0.982 | locus YDL017W, strain CDC7, hits give low values 0.988 | locus YDL028C, strain MPS1, hits give low values 0.985 | locus YDL101C, strain DUN1, hits give low values 0.974 | locus YDL108W, strain KIN28, hits give low values 0.978 | locus YDL132W, strain cdc53, hits give low values 0.987 | locus YDL214C, strain PRR2, hits give low values 0.985 | locus YDR052C, strain DBF4, hits give low values 0.989 | locus YDR054C, strain cdc34, hits give low values 0.993 | locus YDR226W, strain ADK1, hits give low values 0.983 | locus YDR477W, strain SNF1, hits give low values 0.996 | locus YER123W, strain YCK3, hits give low values 0.96 | locus YER133W, strain GLC7, hits give low values 0.987 | locus YFL009W, strain cdc4, hits give low values 0.993 | locus YFL029C, strain CAK1, hits give low values 0.988 | locus YFR003C, strain YPI1, hits give low values 0.989 | locus YFR019W, strain FAB1, hits give low values 1 | locus YFR028C, strain CDC14, hits give low values 0.986 | locus YGR040W, strain KSS1, hits give low values 0.981 | locus YGR052W, strain FMP48, hits give low values 1.08 | locus YGR092W, strain DBF2, hits give low values 0.962 | locus YHR030C, strain SLT2, hits give low values 1.07 | locus YHR079C, strain IRE1, hits give low values 1.08 | locus YHR082C, strain KSP1, hits give low values 1.07 | locus YHR205W, strain SCH9, hits give low values 0.964 | locus YIL147C, strain SLN1, hits give low values 0.98 | locus YJL095W, strain BCK1, hits give low values 1.08 | locus YJL128C, strain PBS2, hits give low values 0.939 | locus YJL157C, strain FAR1, hits give low values 0.988 | locus YJR016C, strain ILV3, hits give low values 0.984 | locus YJR066W, strain TOR1 (second series), hits give low values 0.971 | locus YJR066W, strain TOR1, hits give low values 1.12 | locus YKL048C, strain ELM1, hits give low values 0.984 | locus YKL067W, strain YNK1, hits give low values 0.988 | locus YKL101W, strain HSL1, hits give low values 0.98 | locus YKL193C, strain SDS22, hits give low values 0.991 | locus YKL203C, strain TOR2, hits give low values 1.08 | locus YLR113W, strain HOG1, hits give low values 0.957 | locus YLR133W, strain CKI1, hits give low values 0.989 | locus YLR403W, strain SFP1, hits give low values 1 | locus YML070W, strain DAK1, hits give low values 0.99 | locus YMR001C, strain CDC5, hits give low values 0.984 | locus YMR205C, strain PFK2 (second series), hits give low values 0.995 | locus YMR277W, strain FCP1, hits give low values 0.992 | locus YNL006W, strain LST8, hits give low values 0.998 | locus YNL020C, strain ARK1, hits give low values 0.988 | locus YNL161W, strain CBK1, hits give low values 0.988 | locus YNL183C, strain NPR1, hits give low values 1.09 | locus YNL207W, strain RIO2, hits give low values 0.997 | locus YNL222W, strain SSU72, hits give low values 0.991 | locus YNL307C, strain MCK1 (second series), hits give low values 0.981 | locus YOL078W, strain AVO1, hits give low values 0.994 | locus YOL136C, strain PFK27, hits give low values 0.966 | locus YOR061W, strain CKA2, hits give low values 0.988 | locus YOR119C, strain RIO1, hits give low values 1.02 | locus YOR231W, strain MKK1, hits give low values 1.06 | locus YOR329C, strain SCD5, hits give low values 0.984 | locus YPL031C, strain PHO85, hits give low values 0.981 | locus YPL153C, strain RAD53, hits give low values 0.984 | locus YPL204W, strain HRR25, hits give low values 0.986 | locus YPL209C, strain IPL1, hits give low values 0.992 | locus YPL256C, strain CLN2, hits give low values 1.07 | locus YPR025C, strain CCL1, hits give low values 0.992 | locus YPR106W, strain ISR1, hits give low values 0.983 | locus YPR111W, strain DBF20, hits give low values 0.984 | strain NNK1, hits give low values 0.992 | strain TSCII, hits give low values 0.991

Source: PubChem BioAssay AID1159580 (chemical genetic matrix, 2015)
